Results filed as inconclusive are left out. Active and inactive are the calls of the source. Calls follow the shape of the dose curve; as a rule, active = well fitted curve in the direction sought with a large enough effect; inconclusive = small, poorly fitted or top-dose-only effect, or another doubt; inactive = no such curve, though single readings can be large or run the other way.
Target: Polyunsaturated fatty acid lipoxygenase ALOX15 (Homo sapiens) (UniProt P16050)
Assay: Counterscreen qHTS for inhibitors of human arachidonate 12S-lipoxygenase (ALOX12): ALOX15 Assay
Conditions: purified ALOX15 enzyme activity; series mostly up to 110 µM
How it was run: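 Xylenol orange–ferric complex formation, read as the 573 nm to 405 nm absorbance ratio, tracks product from 50 uM arachidonic acid turned over for 30 min at RT. Enzyme is 40 nM ALOX15, pH 7.5 HEPES buffer, compound-preincubated 15 min.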

Sequence of Polyunsaturated fatty acid lipoxygenase ALOX15 (Homo sapiens) (P16050 whole entry, looked up): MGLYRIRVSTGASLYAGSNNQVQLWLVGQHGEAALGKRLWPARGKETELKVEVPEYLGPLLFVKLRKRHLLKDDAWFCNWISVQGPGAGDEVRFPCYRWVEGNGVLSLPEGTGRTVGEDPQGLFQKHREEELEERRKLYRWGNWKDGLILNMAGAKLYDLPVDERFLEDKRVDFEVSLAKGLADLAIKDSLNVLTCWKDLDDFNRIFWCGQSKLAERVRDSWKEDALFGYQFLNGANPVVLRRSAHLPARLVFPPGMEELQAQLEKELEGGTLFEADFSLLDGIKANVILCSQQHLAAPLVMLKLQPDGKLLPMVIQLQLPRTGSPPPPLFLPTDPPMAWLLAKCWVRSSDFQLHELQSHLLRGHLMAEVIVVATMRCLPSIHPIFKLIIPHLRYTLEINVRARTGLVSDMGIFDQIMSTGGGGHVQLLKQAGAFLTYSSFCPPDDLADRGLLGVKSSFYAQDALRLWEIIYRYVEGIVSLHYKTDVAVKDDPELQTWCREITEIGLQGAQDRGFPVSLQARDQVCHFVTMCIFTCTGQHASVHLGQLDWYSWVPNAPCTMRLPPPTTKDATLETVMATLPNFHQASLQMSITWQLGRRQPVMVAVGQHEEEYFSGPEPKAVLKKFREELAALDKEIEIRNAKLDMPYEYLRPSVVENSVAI

| SMILES | outcome |
| --- | --- |
| O=C1NCc2ccccc2CC12CCN(Cc1cccc(C(F)(F)F)c1)C2 (stereo not given) | inactive |
| CC[C@@H](Nc1ncnc2c1CN(C1CCCNCC1)C(=O)CN2C)c1ccccc1 (stereo not given in full) | inactive |
| O=c1[nH]c(C2CCCN(Cc3ccc(-c4cc(F)cc(F)c4)cc3)C2)nc2ccc(F)cc12 (stereo not given) | inactive |
| O=C1NCc2ccccc2CC12CCN(Cc1ccnc3ccccc13)CC2 | inactive |
| Fc1ccc(CN2CC(Oc3ccc4c(c3)OCO4)C2)cc1 | inactive |
| COc1ccc(N2CC3CCC(C2)N3Cc2ccc(C#N)cc2)cc1 | inactive |
| CNC(=O)c1cn2c(n1)CN([S+](C)(=O)[O-])CC2 | inactive |
| CN1CC(=O)N(C2CCCNCC2)Cc2c(NCc3ccc4c(c3)OCO4)ncnc21 (stereo not given) | inactive |
| NCCC(=O)N1Cc2ccccc2CC2(CCCCN2CC2CCNCC2)C1 (stereo not given) | inactive |
| COc1ccc(CN2CCC3(Cc4ccccc4CNC3=O)C2)c(O)c1 (stereo not given) | inactive |
| CNCc1ccccc1-c1ccccc1 | inactive |
| CC(C)[S+](=O)([O-])N1CCN(c2ccc(Cl)nn2)C(=O)C1 | inactive |
| COc1ccccc1C(=O)N1CCC(N2Cc3ccccc3C2=O)CC1 | inactive |
| Cc1cc(C(=O)NCc2ccncc2)c2c(C3CCNCC3)noc2n1 | inactive |
| COCCNc1nc2c([S+](=O)([O-])c3cc(OC)ccc3OC)nnn2c2ccccc12 | inactive |
| CN1CC(=O)N(C2CCNCC2)Cc2c(NC3CCCCC3O)ncnc21 (stereo not given) | inactive |
| CN(C)CCC(=O)N1Cc2ccccc2CC2(CCCCN2CC2CCOCC2)C1 (stereo not given) | inactive |
| CN1CC(=O)N(C2CNC2)Cc2c(NCC3CC3)ncnc21 | inactive |
| Cc1ccccc1N(C)C1CN(C(=O)OC(C)(C)C)C1 | inactive |
| Cc1ccc2nc(C3CCCN(Cc4ccccc4)C3)[nH]c(=O)c2c1 (stereo not given) | inactive |
| COC[C@@H]1CCCN1c1ncnc2c1CN(C1CCNC1)C(=O)CN2C (stereo not given in full) | inactive |
| COc1cccc(CNc2ncnc3c2CN(C2CCCNCC2)C(=O)CN3C)c1 (stereo not given) | inactive |
| Cn1nc(C2CCCN2)c2c(C(=O)NCc3cccs3)cc(C3CC3)nc21 (stereo not given) | inactive |
| CN1CC(=O)N(C2CCCNCC2)Cc2c1ncnc2N1CCC(C#N)CC1 (stereo not given) | inactive |
| N#Cc1ccc(CN2CCC3(CC(c4cccc(C(F)(F)F)c4)=NO3)C2)cc1 (stereo not given) | inactive |

| SMILES | outcome |
| --- | --- |
| CN(C)C(=O)N1CCCC(c2nnc3n2CCNC3)C1 (stereo not given) | inactive |
| O=C(c1ccc2c(c1)OCO2)N1CCC(c2nnc3n2CCNC3)CC1 | inactive |
| O=C(c1cc(C2CC2)nc2c1c(C1CCCN1)nn2-c1ccccc1)N1CCC(F)CC1 (stereo not given) | inactive |
| COc1ccc(N2CC3CCC(C2)N3CC(C)C)cc1 | inactive |
| O=C1NCc2ccccc2CC12CCN(Cc1ccnc3ccccc13)C2 (stereo not given) | inactive |
| O=c1[nH]c(C2CCCN(Cc3ccc(-c4ccccc4)cc3)C2)nc2ccc(F)cc12 (stereo not given) | inactive |
| O=C1NCc2ccccc2CC12CCN(Cc1c(F)cccc1Cl)CC2 | inactive |
| CN1CC(=O)N(C2CCNCC2)Cc2c(NCCc3cccc(F)c3)ncnc21 | inactive |
| O=C(c1ccc2c(c1)OCO2)N1CCCC2(CC(c3ccccc3)=NO2)C1 (stereo not given) | inactive |
| NCc1cccc(-c2ccsc2)c1 | inactive |
| CCNc1ncnc2c1CN(C1CCCNC1)C(=O)CN2C (stereo not given) | inactive |
| O=C(N1CCOCC1)N1CCC(c2nnc3n2CCNC3)CC1 | inactive |
| Cc1ccc(C(=O)N2CCC(N3Cc4ccccc4C3=O)CC2)cc1 | inactive |
| Cc1ccc(CN2CC3ON=C(C(=O)O)C3C2)cc1 (stereo not given) | inactive |
| O=C(c1ccc(Cl)cc1)N1CC2(CCCN(Cc3ccc(Cl)cc3)C2)Cc2ccccc21 (stereo not given) | inactive |
| COc1ccc(CN2CCC3(CC(c4cccc(C(F)(F)F)c4)=NO3)C2)cc1 (stereo not given) | inactive |
| COc1ccc(CNc2ncnc3c2CN(C2CCCNC2)C(=O)CN3C)cc1 (stereo not given) | inactive |
| O=C1NCc2ccccc2CC12CCN(Cc1ccc(Br)s1)CC2 | inactive |
| Cn1nc(C2CCCN2)c2c(C(=O)NCc3ccncc3)cc(C3CC3)nc21 (stereo not given) | inactive |
| O=Cc1ccccc1-c1ccc(OC(F)(F)F)cc1 | inactive |
| O=c1[nH]c(C2CCN(Cc3ccc(-c4cccnc4)cc3)CC2)nc2ccc(F)cc12 | inactive |
| O=C1NCc2ccccc2CC12CCCN2Cc1ccccc1Cl (stereo not given) | inactive |
| COc1cc(OC(F)(F)F)ccc1C(=O)NCc1nnc2n1C(C(=O)O)CC2 (stereo not given) | inactive |
| CCc1nc2c(c(-c3ccc(OC)cc3)n1)CN([S+](=O)([O-])c1cccc(OC)c1)CC2 | inactive |
| CN1CC(=O)N(C2CCC2)Cc2c(NC3CCNCC3)ncnc21 | inactive |

| SMILES | outcome |
| --- | --- |
| CCOc1ccccc1CN1CCCCC12Cc1ccccc1CNC2=O (stereo not given) | inactive |
| c1ccc2c(c1)CCN2C1CN(Cc2cccc3ccccc23)C1 | inactive |
| CC(=O)NCCC(=O)N1Cc2ccccc2CC2(CCCN(CC3CCNC3)C2)C1 (stereo not given) | inactive |
| O=C1NCc2ccccc2CC12CCCN2Cc1ccsc1 (stereo not given) | inactive |
| O=C1NCc2ccccc2CC12CCN(Cc1ccc(Cl)o1)C2 (stereo not given) | inactive |
| O=C(O)c1cccc(-c2cnc3ccccc3c2)c1 | inactive |
| CCOCCCNc1ncnc2c1CN(C1CCNCC1)C(=O)CN2C | inactive |
| O=C1NC(=NC2CCCCC2)C2(CCN(Cc3ccc(F)cc3)C2)N1c1cccnc1 (stereo not given) | inactive |
| COc1ccc(CC(=O)N2Cc3ccccc3CC23CCCN(C(=O)CCCN)C3)cc1 (stereo not given) | inactive |
| CN1CC(=O)N(C2CCCNCC2)Cc2c1ncnc2N1CCc2ccccc2C1 (stereo not given) | inactive |
| Cc1noc(C)c1C(=O)N1Cc2ccccc2CC2(CCN(C)C2)C1 (stereo not given) | inactive |
| O=C1NCc2ccccc2CC12CCN(Cc1cccc(OC(F)(F)F)c1)C2 (stereo not given) | inactive |
| C[S+](=O)([O-])N1CCCC(c2nnc3n2CCNC3)C1 (stereo not given) | inactive |
| O=C1NC2(Cc3ccccc31)CN(C(=O)c1ccccc1F)C2 | inactive |
| CN1CCC(C(=O)N2CCCC3(Cc4ccccc4CN3C(=O)c3ccccc3)C2)CC1 (stereo not given) | inactive |
| CNC(=O)c1cn2c(n1)CN(C(=O)OC)CC2 | inactive |
| CN1CC(=O)N(C2CCCNC2)Cc2c1ncnc2N1CCc2ccccc2C1 (stereo not given) | inactive |
| O=C(c1ccc(Cl)cc1)N1CC2(CCN(Cc3ccc(Cl)cc3)C2)Cc2ccccc21 (stereo not given) | inactive |
| O=C(N1CCCCC1)N1CCCC(c2nnc3n2CCNC3)C1 (stereo not given) | inactive |
| CCN1CCCC2(Cc3ccccc3CN([S+](=O)([O-])c3ccccc3)C2)C1 (stereo not given) | inactive |
| O=C1Nc2ccccc2CN(CC2CC2)C12CCNCC2 | inactive |
| Cc1ccc(-c2cccc(CN3CCCC(c4nc5ccc(F)cc5c(=O)[nH]4)C3)c2)c(C)c1 (stereo not given) | inactive |
| O=C(c1ccc2c(c1)OCO2)N1CCC2(CC1)C(=O)Nc1ccccc12 | inactive |
| NC(C(=O)N1CCC2(CC1)CN(C(=O)Cc1cccc(Cl)c1)CCO2)c1ccccc1 (stereo not given) | inactive |
| CN1CC(=O)N(c2cccc(F)c2)Cc2c1ncnc2N1CCC(F)CC1 | inactive |
